# Laboratory results: PubChem BioAssay (NCI)
# This is part of a sample that, as a whole, favours compounds with a hit. Of some 79,000 tested, about 15% had one in any assay. Unmarked numbers belong to inactive results. Activity calls are given as the source filed them. No stated cut-off is given here; in the data, active means growth inhibition above about 70%; inactive means the rest.
# Legend:
# [1] = NCI Yeast Anticancer Drug Screen. Data for the rad50 strain (AID 155);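 further: 0% = growth of vehicle-only cultures of the same strain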; conditions: S. cerevisiae rad50 strain growth inhibition, stronger effect = higher value
# Procedure, shortened: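 Yeast carrying a defined DNA repair defect were exposed to test compounds, and growth was compared with vehicle-treated controls to give percent inhibition.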
# [2] = NCI Yeast Anticancer Drug Screen. Data for the mec2-1 strain (AID 157); conditions: S. cerevisiae mec2-1 strain, stronger effect = higher value
# Procedure, shortened: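 Using mec2-1 yeast: add compound, measure growth, express inhibition versus vehicle-treated cultures.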
# [3] = NCI Yeast Anticancer Drug Screen. Data for the sgs1 mgt1 strain (AID 161);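 further: 0% = growth of cultures given vehicle only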; conditions: S. cerevisiae sgs1 mgt1 strain, stronger effect = higher value
# Procedure, shortened: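 Compounds are added to genetically altered yeast, and growth is compared with cultures given vehicle alone to give percent inhibition.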
# [4] = NCI Yeast Anticancer Drug Screen. Data for the cln2 rad14 strain (AID 165);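 further: 0% = growth equal to vehicle treated cultures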; conditions: S. cerevisiae cln2 rad14 strain, stronger effect = higher value
# Procedure, shortened: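 Yeast strain cln2 rad14, bearing defects in cell cycle control and DNA repair, serves as the test system; values reflect growth inhibition compared with vehicle.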
# [5] = NCI Yeast Anticancer Drug Screen. Data for the bub3 strain (AID 167); conditions: S. cerevisiae bub3 mutant strain, stronger effect = higher value
# Procedure, shortened: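 Compounds were applied to a genetically altered yeast strain carrying a cell-cycle control defect. Growth inhibition was scored against vehicle-treated controls.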
# [6] = NCI Yeast Anticancer Drug Screen. Data for the mlh1 rad18 strain (AID 175); conditions: S. cerevisiae mlh1 rad18 strain growth inhibition, stronger effect = higher value
# Procedure, shortened: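 Steps: expose repair-defective yeast to compound; measure growth; express inhibition against vehicle-treated controls.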
# [7] = at 5.0 µM (retest, dose inferred, filed as 0.5)
# [8] = at 50.0 µM (retest, dose inferred, filed as 5.0)
SMILES,"growth inhibition [1, 7]","growth inhibition [1, 8]",growth inhibition ([1]; at 50.0 µM),"growth inhibition [2, 7]","growth inhibition [2, 8]",growth inhibition ([2]; at 50.0 µM),"growth inhibition [3, 7]","growth inhibition [3, 8]",growth inhibition ([3]; at 50.0 µM),"growth inhibition [4, 7]","growth inhibition [4, 8]",growth inhibition ([4]; at 50.0 µM),"growth inhibition [5, 7]","growth inhibition [5, 8]",growth inhibition ([5]; at 50.0 µM),"growth inhibition [6, 7]","growth inhibition [6, 8]",growth inhibition ([6]; at 50.0 µM)
CCCCOCN(CC(CC)CCCC)CC(CC)CCCC (configuration not stated),4%,15%,26%,3%,14%,12.8%,1%,29%,73.4% (active),4%,10%,5.3%,1%,20%,18.9%,-4%,37%,52.1%
CC(=O)/C(=C\c1ccc(Cl)cc1Cl)C(=O)CCN(C)C,4%,99% (active),97.5% (active),-3%,99% (active),99.3% (active),11%,99% (active),97.3% (active),4%,98% (active),76% (active),-1%,98% (active),98% (active),1%,98% (active),98.8% (active)
COc1cc(O)c2c(=O)c3cccc(C)c3[nH]c2c1,8%,73% (active),2.6%,-17%,28%,54.9%,3%,41%,46.1%,14%,37%,49.4%,2%,54%,62.6%,2%,54%,70% (active)
O=C1C=CC(=O)c2c(O)c(N3CCC[C@@H]3CO)c(Cl)c(O)c21,20%,65%,30.1%,30%,64%,41.5%,25%,52%,51.2%,19%,36%,30.2%,21%,29%,72.2% (active),26%,71% (active),4.25%
CC1=C(C(=O)Nc2cccc(Cl)c2)C(c2ccccc2F)C(C(=O)Nc2cccc(Cl)c2)=C(C)N1,44%,44%,71.3% (active),49%,49%,81.8% (active),37%,37%,86.2% (active),36%,36%,85.1% (active),56%,56%,86.8% (active),62%,62%,87.7% (active)
OC/C(=C\c1ccccc1Br)c1ccccc1Br,2%,99% (active),99% (active),7%,100% (active),99.1% (active),6%,66%,99.2% (active),0%,100% (active),97.5% (active),10%,99% (active),99% (active),-10%,99% (active),99% (active)
O=c1c(SSc2coc3ccccc3c2=O)coc2ccccc12,22%,99% (active),94.4% (active),27%,96% (active),96.3% (active),27%,98% (active),87.5% (active),42%,94% (active),91.3% (active),13%,94% (active),71.9% (active),17%,97% (active),93.5% (active)
O=P1(NCC2CCCO2)OCC2(CO1)COP(=O)(NCC1CCCO1)OC2 (configuration not stated),99% (active),95% (active),47.3%,100% (active),98% (active),99.6% (active),100% (active),98% (active),99% (active),99% (active),96% (active),98.4% (active),99% (active),97% (active),98.5% (active),100% (active),96% (active),98.7% (active)
Cc1cc(N=Nc2ccccc2)ccc1O,-13%,99% (active),99.4% (active),-11%,100% (active),99.5% (active),-2%,100% (active),99.5% (active),-31%,99% (active),99.3% (active),6%,99% (active),99.3% (active),-8%,99% (active),99.3% (active)
CC(C)C(Br)CC/C(CBr)=C(\Cl)CCl (configuration not stated),24%,99% (active),87% (active),21%,99% (active),85.1% (active),13%,99% (active),92.5% (active),17%,98% (active),90.2% (active),30%,99% (active),92.2% (active),17%,99% (active),56.4%
Cc1ccc2c(c1)C1(SC(CC(=O)O)C(=O)N1c1ccc(Cl)cc1)C(=O)N2 (configuration not stated),4%,5%,2.3%,0%,-1%,12.3%,1%,-6%,-6.85%,-1%,-4%,-4.2%,1%,0%,-2.8%,0%,-49%,10.5%
CCC1CCC2C3CC=C4CC(OC(C)=O)C(N)CC4(C)C3CCC12C (configuration not stated),6%,96% (active),93% (active),9%,94% (active),92.3% (active),4%,93% (active),89.2% (active),45%,95% (active),91.3% (active),-5%,95% (active),85.6% (active),12%,94% (active),91.8% (active)
COC1/C=C/OC2(C)Oc3c(C)c(O)c4c5c(cc(O)c4c3C2=O)N=C(O5)/C(C)=C\C=C\C(C)C(O)C(C)C(O)C(C)C(OC(C)=O)C1C (configuration not stated),5%,99% (active),55.2%,-71%,99% (active),60%,-60%,96% (active),53.6%,28%,99% (active),53.5%,3%,99% (active),48.5%,4%,98% (active),60.6%
O=C(O)/C=C/C(=O)Nc1cc2c(cc1Br)-c1ccccc1C2Br (configuration not stated),8%,77% (active),9.15%,1%,38%,40.9%,3%,69%,7.45%,-1%,27%,38.1%,-12%,71% (active),-3.8%,4%,81% (active),11.2%
O=C(Nc1ccccc1)OCCN=C1c2ccccc2CCc2ccccc21,4%,95% (active),66.1%,-35%,96% (active),76.2% (active),-27%,95% (active),81.7% (active),-30%,94% (active),84% (active),-30%,96% (active),83.9% (active),-22%,95% (active),88.8% (active)
CCCCCCCCCCCCCCCCCC[n+]1cccc(C(=O)N2CCOCC2)c1,91% (active),99% (active),99.8% (active),86% (active),100% (active),99.8% (active),99% (active),100% (active),99.8% (active),60%,99% (active),99.3% (active),86% (active),99% (active),99.7% (active),97% (active),100% (active),99.8% (active)
CCOC(=O)c1cn(CC)c2cc(-n3cccc3)ccc2c1=O,-3%,28%,31.4%,-1%,21%,20.6%,-2%,39%,56.4%,-2%,17%,22.2%,0%,27%,33.5%,1%,50%,47.2%
NC(=O)C1(Br)C=[N+](Cc2ccccc2)CCC1 (configuration not stated),0%,-2%,29.2%,3%,-3%,11.9%,-3%,-4%,11.8%,-2%,-3%,13.9%,-2%,-6%,-3.4%,2%,1%,24.4%
COC(=O)c1ccc(OCCC(=O)CCl)cc1,0%,56%,99.5% (active),1%,52%,99.8% (active),3%,55%,99.7% (active),4%,31%,69.1%,11%,67%,99.6% (active),2%,72% (active),97.8% (active)
